A short description of assay [1]: NFAT Signaling Pathway (AID 444; active means well fitted curve in either direction with a large enough effect, not every such curve was filed as active;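 further: carbachol stimulus at about its EC50 of 1 µM final; on the % scale 0 is the no-effect control and ±100 the full control effect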). The conditions noted are these: Jurkat NFAT-bla M1, carbachol, beta-lactamase ratio, 5 h; at 17.2 µM (top of the series) unless noted. A digest of the protocol:
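Jurkat cells carrying an NFAT-driven β-lactamase reporter and co-transfected muscarinic M1 receptor were treated with compound plus carbachol (1 uM final, an EC50 level) for 5 h at 37 °C. CCF4 loading followed for 1 h at RT; 460/530 nm ratio gave %activity.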

Assay [2] in a line: Stat Signaling Pathway (AID 446; active means well fitted curve in either direction with a large enough effect, not every such curve was filed as active;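 further: ME-180 cervical cancer cells given 40 pM IL-6 alongside compound; SIE-controlled beta-lactamase reporter measured as 460/530 nm FRET emission ratio; on the % scale 0 is the no-effect control and ±100 the full control effect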). The conditions noted are these: ME-180 SIE beta-lactamase reporter, IL-6 stimulated, 5 h; at 17.2 µM (top of the series) unless noted. A digest of the protocol:
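Reporter line: ME-180 cervical carcinoma, SIE-beta-lactamase. Treatment: compound with 40 pM IL-6, 5 hrs, 37 C, in low-serum OPTI-MEM with 10 mM HEPES pH 7.3. Detection: 460/530 nm fluorescence.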

Assay [3] concerns the target Glucocorticoid receptor (Homo sapiens) (UniProt P04150). The assay can be described thus: GR-GFP Redistribution (AID 450;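 active means compounds whose dose series gives a full or clear partial fitted curve of increased nuclear translocation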; further: potency means the concentration at half of the fitted maximal effect).
Assay [4] concerns the target Mitogen-activated protein kinase 10 (Mus musculus) (UniProt Q61831). The assay can be described thus: JNK3 AlphaScreen Assay (AID 530; active means well fitted curve in either direction with a large enough effect, not every such curve was filed as active;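 further: kinase came from lysate of stimulated human HepG2 cells; signal reports phosphorylation of biotinylated GST-cJun 1-79 at Ser73 with 10 µM ATP; on the % scale 0 is the no-effect control and ±100 the full control effect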). Put shortly:
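Inhibitors reduce antibody binding to phosphorylated biotin-cJun, lowering AlphaScreen luminescence. Lysates from HepG2 cells pre-activated by IL-1beta plus TNF-alpha supplied JNK3; compounds were titrated.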
For orientation: In Alpha technology, singlet oxygen from a donor bead excites a nearby acceptor bead.

The target in assay [5] is 3',5'-cyclic-AMP phosphodiesterase 4B (Homo sapiens) (UniProt Q07343). The assay can be described thus: qHTS Assay for Inhibitors of PDE-IV (AID 607; active means well fitted activation curve with a large enough effect in the main read-out, with a control signal flat, not every such curve was filed as active; further: % of control where 0% means no effect). Put shortly: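 Cell-based read-out of cAMP via a modified cyclic nucleotide-gated channel and membrane potential dye (535/590 nm) in HEK293 cells expressing PDE4 endogenously. Compounds tested up to 22.9 uM final; 100 uM RO 20-1724 reference.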
Chain of 3',5'-cyclic-AMP phosphodiesterase 4B (Homo sapiens) (Q07343 whole entry, looked up): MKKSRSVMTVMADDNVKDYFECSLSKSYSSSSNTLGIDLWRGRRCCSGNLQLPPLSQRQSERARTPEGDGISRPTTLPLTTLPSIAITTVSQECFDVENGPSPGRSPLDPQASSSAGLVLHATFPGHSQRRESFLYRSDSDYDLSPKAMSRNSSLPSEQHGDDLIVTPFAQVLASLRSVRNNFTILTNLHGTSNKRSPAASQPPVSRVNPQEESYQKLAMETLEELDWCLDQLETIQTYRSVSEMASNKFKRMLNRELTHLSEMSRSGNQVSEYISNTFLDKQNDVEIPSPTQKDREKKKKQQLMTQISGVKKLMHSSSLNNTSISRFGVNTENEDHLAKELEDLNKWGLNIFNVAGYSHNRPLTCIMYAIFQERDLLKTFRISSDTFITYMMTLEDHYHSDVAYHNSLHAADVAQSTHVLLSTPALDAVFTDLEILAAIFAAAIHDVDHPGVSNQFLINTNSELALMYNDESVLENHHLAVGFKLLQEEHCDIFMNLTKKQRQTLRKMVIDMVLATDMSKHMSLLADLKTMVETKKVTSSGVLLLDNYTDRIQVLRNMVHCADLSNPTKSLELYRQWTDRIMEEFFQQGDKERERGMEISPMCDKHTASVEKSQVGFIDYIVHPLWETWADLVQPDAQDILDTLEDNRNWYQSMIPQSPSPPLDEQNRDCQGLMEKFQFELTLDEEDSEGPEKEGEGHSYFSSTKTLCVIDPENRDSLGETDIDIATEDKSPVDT
For orientation: qHTS replaces the single test concentration by a dilution series.

Assay [6] concerns the target ATP-dependent 6-phosphofructokinase (Trypanosoma brucei brucei) (UniProt O15648). Description: qHTS Assay to Find Inhibitors of T. brucei phosphofructokinase: hit validation (AID 492961).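 Further: luminescence reports ADP formed as PFK phosphorylates fructose-6-phosphate with ATP; on the % scale 0 is the no-effect control and ±100 the full control effect.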 A digest of the protocol: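 Reaction: 0.1 M triethanolamine pH 8.0, 5 mM MgCl2, F6P 0.5 mM, ATP 0.1 mM, PFK 1.25 nM, 45 min RT. Read-out: ADP-Glo luminescence. Analysis: concentration-response fits, classed by r2 and efficacy.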

For assay [7], the target named is Luciferin 4-monooxygenase (Photinus pyralis) (UniProt P08659). The assay can be described thus: Biochemical firefly luciferase enzyme assay for NPC (AID 624030).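 Further: purified P. pyralis luciferase at 10 nM with luciferin and ATP substrate; 0% = DMSO and -100% = full luciferase inhibition by PTC124 control; nearly all actives have a fitted effect of over 70% in size.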 A digest of the protocol:
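Counter-screen for direct inhibition of the luciferase enzyme by approved-drug library compounds, run at 10 nM enzyme in 50 mM Tris acetate (final). Luminescence was read within 5 min of enzyme-buffer addition and normalized to PTC124 versus DMSO (0%).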

Assay [8] in a line: S16 Schwann cell viability assay (CellTiter-Glo assay) (AID 624031).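 Further: plate controls were DMSO-treated cells for no effect and cell-free wells for full effect; nearly all actives have a fitted effect of over 70% in size.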 A digest of the protocol: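 Native S16 rat Schwann cells in DMEM/10% FBS without phenol red were incubated overnight, then exposed to compounds for 24 h at 37 °C/5% CO2. Viability was read as ATP luminescence (CellTiter-Glo), normalized to no-cell wells and DMSO (0%).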
In general terms: ATP-based viability assays read luminescence as a measure of living cells.

A short description of assay [9]: S16 Schwann cell PMP22 intronic element firefly luciferase assay (AID 624032).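 Further: plate controls were DMSO for no effect and PTC124 positive control mean for full effect; nearly all actives have a fitted effect of over 30% in size.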 Put shortly:
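Rat S16 Schwann cells stably carrying a PMP22 intronic element-driven Fluc reporter were seeded overnight, then exposed to compounds for 24 h at 37 °C. Luminescence was normalized to PTC124 (positive control) and DMSO (0% activity).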

Assay [10] in a line: S16 Schwann cell PMP22 intronic element beta-lactamase assay (AID 624044; calls by dose curve; further: potency means the concentration at half of the fitted maximal effect; nearly all actives have a fitted effect of over 15% in size). The following applies: S16 rat Schwann cells, PMP22 element beta-lactamase FRET, 24 h; ratio activity, negative = inhibition: at 38.3 µM (top of the series). A digest of the protocol:
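Rat S16 Schwann cells with beta-Lac driven by a PMP22 intronic element, compound-treated 24 h at 37 °C. LiveBLAzer FRET B/G read: 460 nm normalized to potassium clavulanate vs DMSO; 535 nm FRET as viability; concentration-effect curves classified.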

The next assay has as its system 7G8. Description: qHTS profiling for inhibitors of Plasmodium falciparum proliferation (AID 504749). Further: nearly all actives have a fitted effect of over 60% in size. Further: potency means the concentration at half of the fitted maximal effect.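 On activity, negative = inhibition: 0% = DMSO vehicle and full inhibition = artemisinin control.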 The following applies: P. falciparum in erythrocytes, SYBR Green DNA, 72 h; series mostly up to 28.7 µM. A digest of the protocol: (§1)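 Parasite proliferation within erythrocytes, 72 h exposure. Endpoint: SYBR Green I fluorescence after overnight lysis at room temperature. Controls: 0.29 uM artemisinin, DMSO.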

The test system of the next assay is CP192. The assay is described as above. The following applies: P. falciparum in erythrocytes, SYBR Green DNA, 72 h; series mostly up to 28.7 µM. A digest of the protocol: as §1
The test system of another assay is CP201. The assay is described as above. The conditions noted are these: P. falciparum in erythrocytes, SYBR Green DNA, 72 h; series mostly up to 28.7 µM. Put shortly:
as §1

Another assay deals with CP203. The description is as above. The conditions noted are these: P. falciparum in erythrocytes, SYBR Green DNA, 72 h; series mostly up to 28.7 µM. Put shortly: as §1
A further assay relates to CP262. The description is as above. The following applies: P. falciparum in erythrocytes, SYBR Green DNA, 72 h; series mostly up to 28.7 µM. Put shortly: as §1
For another assay, the system named is CP266. The assay is described as above. The following applies: P. falciparum in erythrocytes, SYBR Green DNA, 72 h; series mostly up to 28.7 µM. Put shortly:
as §1

In a further assay the test system is CP315. The assay is described as above. The conditions noted are these: P. falciparum in erythrocytes, SYBR Green DNA, 72 h; series mostly up to 28.7 µM. A digest of the protocol: as §1
The next assay concerns DIV14. The assay is described as above. The following applies: P. falciparum in erythrocytes, SYBR Green DNA, 72 h; series mostly up to 28.7 µM. A digest of the protocol: as §1
In another assay the test system is FAB9. The description is as above. The following applies: P. falciparum in erythrocytes, SYBR Green DNA, 72 h; series mostly up to 28.7 µM. Put shortly: as §1
A further assay concerns HB3. Described as above. The following applies: P. falciparum in erythrocytes, SYBR Green DNA, 72 h; series mostly up to 28.7 µM. A digest of the protocol:
as §1

Another assay relates to PC15. The description is as above. The following applies: P. falciparum in erythrocytes, SYBR Green DNA, 72 h; series mostly up to 28.7 µM. Put shortly:
as §1

The test system of another assay is PC26. The description is as above. The conditions noted are these: P. falciparum in erythrocytes, SYBR Green DNA, 72 h; series mostly up to 28.7 µM. A digest of the protocol: as §1
In another assay the test system is PC49. The assay is described as above. The conditions noted are these: P. falciparum in erythrocytes, SYBR Green DNA, 72 h; series mostly up to 28.7 µM. Put shortly: as §1
A further assay relates to W2. The description is as above. The conditions noted are these: P. falciparum in erythrocytes, SYBR Green DNA, 72 h; series mostly up to 28.7 µM. Put shortly: as §1

Unmarked numbers belong to inactive results. Inconclusive results are not listed. The source made the active and inactive calls. Unless noted, the call rests on the fitted dose curve; in most records, active means well fitted curve in the direction sought with a large enough effect; inconclusive means small, poorly fitted or top-dose-only effect, or another doubt; inactive means no such curve, though single readings can be large; an effect the other way counts as inactive or inconclusive.

Chain of Glucocorticoid receptor (Homo sapiens) (P04150 whole entry, looked up): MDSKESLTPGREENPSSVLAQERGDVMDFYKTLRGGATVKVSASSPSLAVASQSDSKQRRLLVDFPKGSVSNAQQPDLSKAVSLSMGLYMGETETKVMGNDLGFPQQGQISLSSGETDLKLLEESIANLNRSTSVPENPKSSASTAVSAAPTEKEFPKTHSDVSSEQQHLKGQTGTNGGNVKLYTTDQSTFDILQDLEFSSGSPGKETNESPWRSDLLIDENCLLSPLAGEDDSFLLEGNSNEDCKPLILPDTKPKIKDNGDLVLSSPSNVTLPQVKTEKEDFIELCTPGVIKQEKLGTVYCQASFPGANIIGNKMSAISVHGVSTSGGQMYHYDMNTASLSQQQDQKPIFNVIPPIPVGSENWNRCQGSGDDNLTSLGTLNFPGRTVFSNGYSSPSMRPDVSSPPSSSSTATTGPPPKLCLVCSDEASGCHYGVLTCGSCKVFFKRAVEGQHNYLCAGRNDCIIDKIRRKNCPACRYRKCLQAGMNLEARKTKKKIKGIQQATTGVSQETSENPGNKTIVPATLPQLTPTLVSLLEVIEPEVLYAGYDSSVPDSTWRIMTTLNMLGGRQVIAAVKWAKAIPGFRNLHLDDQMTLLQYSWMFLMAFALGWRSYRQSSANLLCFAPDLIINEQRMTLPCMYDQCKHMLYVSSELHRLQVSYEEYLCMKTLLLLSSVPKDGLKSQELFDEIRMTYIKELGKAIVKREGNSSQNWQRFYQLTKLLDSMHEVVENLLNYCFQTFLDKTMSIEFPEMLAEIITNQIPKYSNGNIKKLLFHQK
Chain of Luciferin 4-monooxygenase (Photinus pyralis) (P08659 whole entry, looked up): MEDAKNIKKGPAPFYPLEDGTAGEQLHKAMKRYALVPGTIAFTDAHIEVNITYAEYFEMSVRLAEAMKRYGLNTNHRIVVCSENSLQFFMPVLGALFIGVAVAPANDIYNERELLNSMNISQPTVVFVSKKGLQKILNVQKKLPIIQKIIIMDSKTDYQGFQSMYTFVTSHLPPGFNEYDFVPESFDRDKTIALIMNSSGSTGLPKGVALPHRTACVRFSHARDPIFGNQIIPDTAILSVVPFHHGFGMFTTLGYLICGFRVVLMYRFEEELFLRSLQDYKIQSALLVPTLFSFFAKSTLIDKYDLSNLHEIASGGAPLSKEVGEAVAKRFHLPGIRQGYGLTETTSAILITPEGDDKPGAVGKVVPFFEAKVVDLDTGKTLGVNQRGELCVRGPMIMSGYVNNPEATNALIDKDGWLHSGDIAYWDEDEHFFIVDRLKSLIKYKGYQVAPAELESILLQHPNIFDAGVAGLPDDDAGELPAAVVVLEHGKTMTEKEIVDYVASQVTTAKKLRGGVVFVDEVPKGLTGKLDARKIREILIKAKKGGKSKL
Chain of ATP-dependent 6-phosphofructokinase (Trypanosoma brucei brucei) (O15648 whole entry, looked up): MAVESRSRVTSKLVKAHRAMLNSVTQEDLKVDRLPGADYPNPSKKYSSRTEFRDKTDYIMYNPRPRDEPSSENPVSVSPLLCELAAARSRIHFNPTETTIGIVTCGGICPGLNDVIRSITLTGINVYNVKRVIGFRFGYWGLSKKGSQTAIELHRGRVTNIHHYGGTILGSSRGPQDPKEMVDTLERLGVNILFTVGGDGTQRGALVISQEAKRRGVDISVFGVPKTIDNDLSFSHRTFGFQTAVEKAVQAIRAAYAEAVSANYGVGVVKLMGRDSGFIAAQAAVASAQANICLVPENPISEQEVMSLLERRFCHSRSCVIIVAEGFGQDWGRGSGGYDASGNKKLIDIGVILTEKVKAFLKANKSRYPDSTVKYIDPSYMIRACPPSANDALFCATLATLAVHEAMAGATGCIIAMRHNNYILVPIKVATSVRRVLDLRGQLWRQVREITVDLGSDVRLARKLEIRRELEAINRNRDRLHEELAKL

Consider `Cc1ccc(C(=O)C2C(c3cccs3)NC(=O)NC2(O)C(F)(F)F)cc1` (stereo unspecified), for which, in [1], the activity change, negative = inhibition is 8.36%. The activity, negative = inhibition in assay [2] is 0.646%. Besides, in assay [3], the Potency was more than 20.6 µM.

On to `Cc1nc2sc3c(NCc4ccco4)ncnc3c2c2c1COC(C)(C)C2`, for which, in assay [1], the activity change, negative = inhibition is -8.41%. Further, the activity, negative = inhibition in assay [2] is -18.1%. In addition, the Potency in assay [3] is more than 20.6 µM.

Turning to `OCCNc1ncnc2c1c(-c1ccccc1)c(-c1ccccc1)n2Cc1ccco1`, the activity change, negative = inhibition in [1] was -23.1%. Also, the Potency in assay [3] was more than 20.6 µM.

As for `COc1cc([C@H]2c3cc4c(cc3[C@@H](O[C@H]3O[C@H]5CO[C@@H](C)O[C@H]5[C@@H](O)[C@@H]3O)[C@@H]3COC(=O)[C@H]23)OCO4)cc(OC)c1O`, the activity change, negative = inhibition in assay [1] was -0.949%. In addition, the activity, negative = inhibition in assay [2] is -20.6%. The Potency entry in assay [4], in assay [5], in assay [6], in [7], in assay [8] and in [9] was “inactive” each time. In addition, the Potency entry in the assay with CP192, in the assay with CP201, with CP203, with CP262, with CP266 and in the assay on CP315 was “inactive” each time. Besides, the Potency entry in the assay on DIV14, in the assay on FAB9, with HB3, with PC15, in the assay on PC26 and with PC49 was “inactive” in each case. Also, the Potency in assay [10] is 4.46 µM (active); in the assay on 7G8, 15.8 µM (active); with W2, 13.5 µM (active).

These data come from PubChem BioAssay (NCATS).
